18 compounds from the supplement of paper PMC4206467 can be followed below.

The test has as its system Perkinsus marinus PRA240. The experiment in a line: ATP content (proliferation) relative to DMSO control; higher = more parasite growth (less inhibition). The note with it: 20 µM; 4 days. Here is the method: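 Perkinsus marinus PRA240 trophozoites (2-5x10^6 cells/ml, 100 µl, 96-well) were exposed once to MMV Malaria Box compounds at 20 µM (0.1% DMSO) in triplicate. ATP content (ATPlite bioluminescence) was read at day 4 post-exposure and normalised to DMSO + cells control wells (100% activity). Compounds were identified by joining plate and well to the Malaria Box list.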
In turn, `CN1CCN(c2nc(Nc3ccc(O)cc3)nc3ccccc23)CC1` registered an ATP content of 114%.

The compound `CCN1CCN(c2c(C(=O)c3ccccc3)cnc3cc(OC)c(OC)cc23)CC1` came in with an ATP content of 199%. For `CC(C)(C)CC(C)(C)NCC(O)COc1ccc(Cl)cc1Cl` (stereo not drawn), the ATP content was found to be 123%. `OC(CNC1CCCC1)Cn1c2ccccc2c2ccccc21` (stereo not drawn) yielded an ATP content of 148%.

Turning to `Cc1ccc(CN2CCC(C(=O)Nc3ccc(-c4cc5ccccc5[nH]4)cc3)CC2)o1`, the ATP content amounted to 83.4%. The result for `O=C(Nc1ccc(Cl)c(Cl)c1)Nc1ccc(Cl)c(Cl)c1` reads 91.6%; that for `O=C(CSc1ccc2nnc(-c3cccc(F)c3)n2n1)Nc1ccc2c(c1)OCO2`, 102%. The same measure for `COc1ccc2nc(C)cc(Nc3ccccc3O)c2c1`: 163%. Consider `CCOc1ccc(CCNC(=O)c2cccs2)cc1OCC`, for which the ATP content was 67.6%. `O=C(Nc1cccc(-c2nc3ccccc3[nH]2)c1)c1cccc(NC(=O)c2ccco2)c1` gave an ATP content of 126%. The result for `COc1ccc(Nc2nc(NN=Cc3ccc(O)cc3)nc(Nc3ccc([N+](=O)[O-])cc3)n2)cc1` reads 39.1%. The same measure for `COc1ccc2nc(C)cc(Nc3ccc(Cl)cc3)c2c1`: 103%; for `CC(C)CCNCC(O)Cn1c2ccccc2c2ccccc21` (stereo not drawn): 140%.

Take `CCCCOC(=O)c1ccc(Nc2cc(C)nc3ccc(OC)cc23)cc1`: the ATP content stood at 93.9%. The same measure for `COc1ccc(C(=O)NC(c2ccccc2Cl)c2cc(Cl)c3cccnc3c2O)cc1` (stereo not drawn): 29.8%; for `CCCC(c1nnnn1C1CCCCC1)N1CCN(C(=O)c2ccco2)CC1` (stereo not drawn): 115%; for `COc1ccc(-c2cc(=O)oc3c4c(ccc23)OCN(Cc2ccc(F)cc2)C4)cc1`: 130%.

For `CC(O)(c1ccc(Cl)cc1)C(CN1CCCCC1)c1ccccc1` (stereo not drawn), the ATP content worked out at 79.2%.
